# According to PubChem BioAssay (EPA / NIEHS):
# Several values for one entry are separate records, joined by “and”; a condition that tells them apart may be missing. Identical values can stand only once. A structure can be active in one record and inactive in another. Activity calls are given as the source filed them. Rule for the calls: active = hit-call score of the fitted dose curve at least 0.9, where 1 is the maximum; inactive = score below 0.9.
# How the values were obtained:
# [1] = biological target: Paired box protein Pax-6 (Homo sapiens) (UniProt P26367); test: ATG_Pax6_CIS: Attagene CIS-FACTORIAL HepG2 Assay for human Paired Box 6 (PAX6) (AID 2282956); details: HepG2 CIS-FACTORIAL PAX6 reporter transcription, RNA readout; actives raise or lower the signal
# Method in brief: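 Values derive from bidirectional curve fitting of reporter mRNA signal relative to DMSO. HepG2 cells bearing transfected cis-regulated MRTUs were exposed for 24 h; transcripts were read by RT-PCR and capillary electrophoresis.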
# [2] = ATG_PXRE_CIS: Attagene CIS-FACTORIAL HepG2 Assay for human Pregnane X Receptor Element (PXRE) (AID 2282957); details: HepG2 Attagene CIS-FACTORIAL PXRE reporter, mRNA; actives raise or lower the signal
# Method in brief: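 Read-out: fluorescence of reporter-specific RT-PCR products resolved by capillary electrophoresis, fitted bidirectionally relative to DMSO. Human HepG2 liver cells carried transfected cis-promoter reporter units and were exposed to chemicals for 24 h.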
# [3] = ATG_PPRE_CIS: Attagene CIS-FACTORIAL HepG2 Assay for human Peroxisome Proliferator-activated Response Element (PPRE) (AID 2282958); details: HepG2 PPRE cis-element reporter, Attagene transcription factor profiling; actives raise or lower the signal
# Method in brief: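 Endogenous PPRE-driven transcription is measured in HepG2 cells carrying transfected multi-reporter constructs. Reporter transcripts are quantified by RT-PCR, HpaI digestion and capillary electrophoresis 24 h after dosing. DMSO baseline, bidirectional fit.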
# [4] = ATG_RORE_CIS: Attagene CIS-FACTORIAL HepG2 Assay for human RAR-related Orphan Receptor Element (RORE) (AID 2282959); details: HepG2 Attagene cis-factorial RORE reporter, mRNA; actives raise or lower the signal
# Method in brief: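 RORE reporter transcripts reflecting endogenous factor activity were read after 24 h compound exposure of transfected HepG2 cells, using reverse transcription, PCR, fluorescent labelling and capillary electrophoresis sizing. Gain or loss fitted against DMSO.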
# [5] = ATG_Sox_CIS: Attagene CIS-FACTORIAL HepG2 Assay for human SRY-box transcription factor (SOX) (AID 2282960); details: HepG2 Attagene cis-factorial SOX reporter, mRNA; actives raise or lower the signal
# Method in brief: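 Reporter transcripts, measured by RT-PCR and capillary electrophoresis of labelled fragments, report endogenous SOX transcription factor activity. Transiently transfected human HepG2 cells receive chemical for 24 h; changes in either direction are fitted relative to DMSO.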
# [6] = biological target: Transcription factor Sp1 (Homo sapiens) (UniProt P08047); test: ATG_Sp1_CIS: Attagene CIS-FACTORIAL HepG2 Assay for human Specificity Protein 1 (Sp1) (AID 2282961); details: HepG2 Sp1 cis-reporter transcription, actives raise or lower the signal
# Method in brief: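 Read-out is reporter transcript level, measured by RT-PCR and fluorescent capillary electrophoresis after 24 h chemical treatment. System: transiently transfected HepG2 cells reporting endogenous transcription factor activity; gain or loss fitted against DMSO baseline.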
# [7] = ATG_SREBP_CIS: Attagene CIS-FACTORIAL HepG2 Assay for human Sterol Regulatory Element Binding (SREBP) (AID 2282962); details: HepG2 Attagene cis-factorial SREBP reporter, mRNA; actives raise or lower the signal
# Method in brief: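 Values derive from bidirectional curve fitting with DMSO as baseline. The underlying measurement is reporter mRNA from cis-element-regulated units in transiently transfected HepG2, quantified by RT-PCR and capillary electrophoresis after 24 h exposure.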
# [8] = biological target: Signal transducer and activator of transcription 3 (Homo sapiens) (UniProt P40763); test: ATG_STAT3_CIS: Attagene CIS-FACTORIAL HepG2 Assay for human Signal Transducer and Activator of Transcription 3 (STAT3) (AID 2282963); details: HepG2, Attagene cis-factorial STAT3 reporter transcription; actives raise or lower the signal
# Method in brief: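 Readout: fluorescent reporter mRNA fragments resolved by capillary electrophoresis. Setup: HepG2 transfected with MRTUs reporting endogenous transcription-factor activity, dosed 24 h. Gain or loss of signal fitted bidirectionally against DMSO control.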
# [9] = ATG_TA_CIS: Attagene CIS-FACTORIAL HepG2 Assay for human TA Basal Promoter (AID 2282964); details: HepG2 Attagene CIS-factorial TA basal promoter reporter; actives raise or lower the signal
# Method in brief: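 Transfected HepG2, 24 h compound exposure; RNA → RT-PCR → FAM primer extension → HpaI cut → CE fluorescence. Gain/loss-of-signal fitted against DMSO negative control. Background-control readout.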
# [10] = ATG_TCF_b_cat_CIS: Attagene CIS-FACTORIAL HepG2 Assay for human T-Cell-Factor with beta-catenin (TCF/b-cat) (AID 2282965); details: HepG2 TCF/beta-catenin cis-reporter transcription, actives raise or lower the signal
# Method in brief: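 HepG2, transient MRTU transfection, cis-element-driven reporters (endogenous TFs). 24 h compound exposure. Readout: reporter mRNA by RT-PCR + 6-FAM primer extension, HpaI digest, capillary electrophoresis. Gain/loss fit vs DMSO baseline.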
# Sequence of Transcription factor Sp1 (Homo sapiens) (P08047 whole entry, looked up): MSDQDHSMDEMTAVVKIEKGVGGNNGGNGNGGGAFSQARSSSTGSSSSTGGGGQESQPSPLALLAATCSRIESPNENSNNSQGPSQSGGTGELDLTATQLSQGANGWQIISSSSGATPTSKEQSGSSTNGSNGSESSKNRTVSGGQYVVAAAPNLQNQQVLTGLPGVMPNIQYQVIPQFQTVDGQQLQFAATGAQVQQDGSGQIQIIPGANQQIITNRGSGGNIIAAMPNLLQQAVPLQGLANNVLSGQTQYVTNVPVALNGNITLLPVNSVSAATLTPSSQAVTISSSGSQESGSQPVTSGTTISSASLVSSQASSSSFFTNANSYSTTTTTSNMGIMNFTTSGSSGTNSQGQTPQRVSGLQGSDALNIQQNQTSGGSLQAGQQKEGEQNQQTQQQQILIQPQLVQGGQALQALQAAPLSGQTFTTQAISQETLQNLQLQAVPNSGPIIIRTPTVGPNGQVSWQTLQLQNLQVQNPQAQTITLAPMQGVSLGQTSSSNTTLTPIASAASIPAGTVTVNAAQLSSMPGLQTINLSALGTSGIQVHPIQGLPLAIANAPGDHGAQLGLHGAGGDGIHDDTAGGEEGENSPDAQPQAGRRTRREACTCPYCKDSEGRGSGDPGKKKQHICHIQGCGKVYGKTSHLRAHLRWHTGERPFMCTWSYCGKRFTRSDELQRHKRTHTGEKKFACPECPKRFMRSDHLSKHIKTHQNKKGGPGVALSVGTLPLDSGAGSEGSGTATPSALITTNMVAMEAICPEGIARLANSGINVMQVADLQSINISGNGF
# Sequence of Signal transducer and activator of transcription 3 (Homo sapiens) (P40763 whole entry, looked up, the tested form may be a part): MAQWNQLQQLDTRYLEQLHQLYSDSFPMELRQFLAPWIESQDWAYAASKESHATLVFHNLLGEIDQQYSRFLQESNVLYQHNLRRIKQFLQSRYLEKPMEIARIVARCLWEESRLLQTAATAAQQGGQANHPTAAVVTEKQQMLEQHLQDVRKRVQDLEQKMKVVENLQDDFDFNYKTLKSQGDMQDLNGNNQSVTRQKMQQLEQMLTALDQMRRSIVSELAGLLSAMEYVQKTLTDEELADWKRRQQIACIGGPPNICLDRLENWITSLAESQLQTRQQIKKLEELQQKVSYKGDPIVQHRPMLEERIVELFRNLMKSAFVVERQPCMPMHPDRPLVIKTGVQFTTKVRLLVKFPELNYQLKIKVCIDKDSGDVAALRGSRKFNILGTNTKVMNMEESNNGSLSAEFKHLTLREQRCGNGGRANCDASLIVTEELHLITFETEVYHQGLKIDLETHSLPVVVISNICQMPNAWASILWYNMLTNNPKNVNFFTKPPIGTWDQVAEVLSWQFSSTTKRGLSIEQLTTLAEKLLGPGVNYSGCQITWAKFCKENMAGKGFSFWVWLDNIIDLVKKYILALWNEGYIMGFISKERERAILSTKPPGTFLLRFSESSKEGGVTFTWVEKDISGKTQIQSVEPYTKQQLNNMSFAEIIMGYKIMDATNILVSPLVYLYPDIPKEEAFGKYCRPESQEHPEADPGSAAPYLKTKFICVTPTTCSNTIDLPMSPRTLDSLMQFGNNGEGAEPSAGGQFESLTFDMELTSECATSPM
# Sequence of Paired box protein Pax-6 (Homo sapiens) (P26367 whole entry, looked up): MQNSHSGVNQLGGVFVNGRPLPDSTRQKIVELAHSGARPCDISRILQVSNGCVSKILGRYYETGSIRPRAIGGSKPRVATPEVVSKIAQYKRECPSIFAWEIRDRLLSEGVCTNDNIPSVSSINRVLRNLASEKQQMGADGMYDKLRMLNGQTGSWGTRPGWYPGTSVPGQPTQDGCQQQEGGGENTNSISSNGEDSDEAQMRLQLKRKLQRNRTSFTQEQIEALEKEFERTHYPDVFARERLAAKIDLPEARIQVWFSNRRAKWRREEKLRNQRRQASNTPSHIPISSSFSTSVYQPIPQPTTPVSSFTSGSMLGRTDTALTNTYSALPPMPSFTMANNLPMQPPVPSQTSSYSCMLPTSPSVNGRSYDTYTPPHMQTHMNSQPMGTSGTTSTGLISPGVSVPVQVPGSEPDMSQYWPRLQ
Compound,AC50 [1],outcome [2],outcome [3],AC50 [4],outcome [5],AC50 [6],outcome [7],outcome [8],AC50 [9],outcome [10],outcome [1],AC50 [2],outcome [4],outcome [6],AC50 [7],outcome [9],AC50 [3],AC50 [5],AC50 [8],AC50 [10]
CC1=C2C[C@H]3[C@@H](CC=C4C[C@@H](O)CC[C@@]43C)[C@@H]2CC[C@]12O[C@@H]1C[C@H](C)CN[C@H]1[C@H]2C,13.5 µM (active),inactive,inactive,12.9 µM (active),inactive,12.8 µM (active),inactive,inactive,12.7 µM (active),inactive,,,,,,,,,,
Clc1ccc(C(c2ccccc2Cl)C(Cl)(Cl)Cl)cc1 (stereo not given),70.5 µM (active),,inactive,,inactive,70.5 µM (active),inactive,inactive,45.3 µM (active),inactive,inactive,3.54 µM (active) [middle of 4 runs],inactive,inactive,93.9 µM (active),inactive,,,,
CC(C)(c1ccccc1)c1ccc(O)cc1,52.3 µM (active) and 39.5 µM (active),,inactive,48.9 µM (active),inactive,51.9 µM (active) and 53.1 µM (active),inactive,inactive,54 µM (active),inactive,inactive,2.59 µM (active) [middle of 4 runs],inactive,inactive,,inactive,22.6 µM (active) and 33.4 µM (active),50.8 µM (active),55.9 µM (active) and 54.6 µM (active),39.9 µM (active) and 54.5 µM (active)
O=C(O)C(F)(F)C(F)(F)C(F)(F)C(F)(F)C(F)(F)C(F)(F)C(F)(F)C(F)(F)F,224 µM (active) and 50 µM (active),,,214 µM (active) and 34.7 µM (active),inactive,,inactive,inactive,50 µM (active),,inactive,22.7 µM (active) and 38.2 µM (active) and 13.6 µM (active),inactive,inactive,,inactive,33.4 µM (active) and 89.8 µM (active) and 34 µM (active),,,33.4 µM (active) and 150 µM (active) and 50 µM (active)
CCC(C)(c1ccc(O)cc1)c1ccc(O)cc1,52.8 µM (active) and 62.6 µM (active) and 24.6 µM (active),,,59.1 µM (active) and 21.5 µM (active),inactive,24.4 µM (active),,inactive,60.7 µM (active),inactive,inactive,1.13 µM (active) [middle of 4 runs],inactive,inactive,33.4 µM (active) and 41.5 µM (active) and 13.9 µM (active),inactive,,,,39.7 µM (active) and 49.7 µM (active) and 47.8 µM (active)
CCC(=O)O[C@H]1CC[C@H]2[C@@H]3CCC4=CC(=O)CC[C@]4(C)[C@H]3CC[C@]12C,132 µM (active) and 100 µM (active),,inactive,119 µM (active),inactive,164 µM (active) and 181 µM (active),,inactive,100 µM (active) and 129 µM (active),inactive,inactive,26.7 µM (active) [middle of 4 runs],inactive,inactive,137 µM (active) [middle of 4 runs],inactive,,152 µM (active),,100 µM (active) and 92.5 µM (active)
O=C(N[C@H]1CN2CCC1CC2)c1cc2ccoc2cn1,,inactive,inactive,,inactive,,inactive,inactive,,inactive,inactive,,inactive,inactive,,inactive,,,,
COS(=O)(=O)OC,,inactive,inactive,,inactive,,inactive,inactive,,inactive,inactive,,inactive,inactive,,inactive,,,,
CO/C=C(/C(=O)OC)c1ccccc1COc1cccc(C(F)(F)F)n1,31.9 µM (active),,,23 µM (active),inactive,,,inactive,,,,3.54 µM (active),,inactive,4.44 µM (active),inactive,37.3 µM (active),,,26.4 µM (active)
O=C(O)C(F)(F)C(F)(F)C(F)(F)C(F)(F)C(F)(F)F,,inactive,inactive,,inactive,,inactive,inactive,,inactive,inactive,,inactive,inactive,,inactive,,,,
Cc1ccccc1CO[C@@H]1C[C@@]2(C(C)C)CC[C@]1(C)O2,,,,,inactive,,,inactive,,inactive,inactive,2.14 µM (active),inactive,inactive,14.7 µM (active),inactive,50 µM (active),,,
c1ccc(-c2ccccc2)cc1,,inactive,inactive,,inactive,,inactive,inactive,,inactive,inactive,,inactive,inactive,,inactive,,,,
ClC(Cl)=C(c1ccc(Cl)cc1)c1ccc(Cl)cc1,100 µM (active),,inactive,,inactive,95.5 µM (active) [middle of 4 runs],inactive,inactive,,inactive,inactive,4.93 µM (active) [middle of 4 runs],inactive,,130 µM (active) and 169 µM (active),inactive,31.7 µM (active) and 78.5 µM (active) and 27.1 µM (active),66.7 µM (active),,
O=C(NC(=O)c1c(F)cccc1F)Nc1cc(Cl)c(OC(F)(F)C(F)F)c(Cl)c1,,inactive,inactive,,inactive,,inactive,inactive,,inactive,inactive,,inactive,inactive,,inactive,,,,
CCCCCCCCCc1ccc(O)cc1,,inactive,inactive,,inactive,,inactive,inactive,,inactive,inactive,169 µM (active) and 11.1 µM (active),,inactive,,inactive,,,168 µM (active),100 µM (active)
CN(C)c1nc(=O)n(C2CCCCC2)c(=O)n1C,,,inactive,,inactive,,inactive,inactive,,inactive,inactive,50 µM (active),inactive,inactive,,inactive,,,,

Compound,AC50 [1],outcome [2],outcome [3],AC50 [4],outcome [5],AC50 [6],outcome [7],outcome [8],AC50 [9],outcome [10],outcome [1],AC50 [2],outcome [4],outcome [6],AC50 [7],outcome [9],AC50 [3],AC50 [5],AC50 [8],AC50 [10]
CCCCCCOC(=O)c1ccccc1C(=O)OCCCCCC,,,,,inactive,,inactive,inactive,,inactive,inactive,3.19 µM (active),inactive,inactive,,inactive,2.84 µM (active),,,
CCOC(=O)C(O)(c1ccc(Cl)cc1)c1ccc(Cl)cc1,,,inactive,,inactive,,inactive,inactive,,inactive,inactive,3.33 µM (active),inactive,inactive,,inactive,,,,
CCCCCCCCOC(=O)c1ccccc1C(=O)OCCCCCCCC,,,inactive,,inactive,,inactive,inactive,,inactive,inactive,5.64 µM (active),inactive,inactive,,inactive,,,,
C[C@]12CCC(=O)C=C1CC[C@@H]1[C@@H]2CC[C@]2(C)C(=O)CC[C@@H]12,,inactive,inactive,,inactive,,inactive,inactive,,inactive,inactive,15.2 µM (active) and 27.7 µM (active) and 15.3 µM (active),inactive,inactive,68.4 µM (active),inactive,,,,
Cc1cc(-c2ccc(N)c(C)c2)ccc1N,,inactive,,,inactive,,inactive,inactive,,inactive,inactive,46.7 µM (active),inactive,inactive,,inactive,,,,
OCC(O)CO,,inactive,inactive,,inactive,,inactive,inactive,,inactive,inactive,15.9 µM (active),inactive,inactive,,inactive,26.1 µM (active),,,
CCCCCCCCCC[N+](C)(C)CCCCCCCCCC,7.61 µM (active),inactive,,19.8 µM (active),inactive,190 µM (active),,inactive,,,,,,,3.63 µM (active),inactive,185 µM (active),,,11 µM (active)
ClC1=C(Cl)[C@]2(Cl)[C@@H]3[C@@H]4C[C@@H]([C@H]5O[C@@H]45)[C@@H]3[C@@]1(Cl)C2(Cl)Cl,,,inactive,81.4 µM (active),inactive,,inactive,inactive,,,inactive,2.36 µM (active),,inactive,,inactive,,,,56.2 µM (active)
Cc1cc(O)ccc1Cl,,inactive,inactive,,inactive,,inactive,inactive,,inactive,inactive,,inactive,inactive,,inactive,,,,
Sc1ccccc1,,inactive,,,inactive,,inactive,inactive,,inactive,inactive,25.4 µM (active),inactive,inactive,,inactive,,,,
Cc1ccc(O)c(C)c1,,inactive,inactive,,inactive,,inactive,inactive,,,inactive,,inactive,inactive,,inactive,,,,168 µM (active)
O=C(O)C(F)(F)C(F)(F)C(F)(F)C(F)(F)C(F)(F)C(F)(F)C(F)(F)C(F)(F)C(F)(F)F,49 µM (active) and 33 µM (active) and 54.8 µM (active),inactive,inactive,50.5 µM (active) and 32.8 µM (active),inactive,,inactive,inactive,,,,57.5 µM (active),inactive,inactive,,inactive,47.5 µM (active) and 14.8 µM (active),33.4 µM (active),,45 µM (active) and 35.7 µM (active) and 14.7 µM (active)
CC(C)(O)C(=O)Nc1ccc([N+](=O)[O-])c(C(F)(F)F)c1,48.9 µM (active),,,,inactive,,inactive,inactive,,inactive,inactive,20.9 µM (active) [middle of 4 runs],inactive,inactive,,inactive,,,,
Cc1ccccc1[N+](=O)[O-],,inactive,inactive,,inactive,,inactive,inactive,,inactive,inactive,,inactive,inactive,,inactive,,,,
CN(C)CCO,,inactive,inactive,,inactive,,inactive,inactive,,inactive,inactive,100 µM (active),inactive,inactive,,inactive,,,,
